Molecules are shown by their SMILES. Active and inactive are the calls of the source. Unless noted, how the calls were made is not given here.

The test system of experiment [1] is XIP peptide (Xip251-270) binding. Put plainly: XIP fragment 251-270 binding compounds – biochemical, small-molecule microarray, fluorescence 635/667 nm, 0.1 µg/mL protein, primary screen (AID 1182). Particulars: fluorescent protein binding, 635 nm, higher = more signal, called active from +8 up or from −8 down.
Another experiment relates to XIP peptide (Xip251-270). Put plainly: compounds binding XIP fragment 251-270 – biochemical, small-molecule microarray, fluorescence 635/667 nm, 0.5 µg/mL protein, primary screen (AID 1183). Particulars: fluorescence 635 nm, higher = more signal.
Experiment [2] in a line: blood-stage malaria parasite viability loss – strain 3D7, DAPI fluorescence, 100 nL, primary screen (AID 1184).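 Further: parasites grown inside human red blood cells in medium with human serum.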 Particulars: P. falciparum 3D7 growth, 3 d, higher = more signal.
Experiment [3] has as its target Homeobox protein Hox-A13 (Mus musculus) (UniProt Q62424). Put plainly: disruptors of Hoxa13 oligonucleotide interaction – biochemical, fluorescence polarization, labeled oligonucleotide, primary screen (AID 1185). Particulars: Hoxa13:DNA binding, 15 min, higher = more signal, called active from +8 up or from −8 down. On the technique in general: Polarisation of emitted light reports the rotation of a fluorescent probe.

The nature of experiment [4]: blockers of DNA damage checkpoint Chk1 activation – imaging, HeLa, hydroxyurea, phospho-Chk1 antibody, percent positive cells, primary screen (AID 1186). Particulars: hydroxyurea-induced phospho-Chk1 immunofluorescence imaging, higher = more signal.
Experiment [5] in a line: blockers of DNA damage checkpoint Chk1 activation – imaging, HeLa, hydroxyurea, phospho-Chk1 nuclear intensity, primary screen (AID 1187). Particulars: hydroxyurea-induced phospho-Chk1 immunofluorescence imaging, higher = more signal.

Chain of Homeobox protein Hox-A13 (Mus musculus) (Q62424 whole entry, looked up): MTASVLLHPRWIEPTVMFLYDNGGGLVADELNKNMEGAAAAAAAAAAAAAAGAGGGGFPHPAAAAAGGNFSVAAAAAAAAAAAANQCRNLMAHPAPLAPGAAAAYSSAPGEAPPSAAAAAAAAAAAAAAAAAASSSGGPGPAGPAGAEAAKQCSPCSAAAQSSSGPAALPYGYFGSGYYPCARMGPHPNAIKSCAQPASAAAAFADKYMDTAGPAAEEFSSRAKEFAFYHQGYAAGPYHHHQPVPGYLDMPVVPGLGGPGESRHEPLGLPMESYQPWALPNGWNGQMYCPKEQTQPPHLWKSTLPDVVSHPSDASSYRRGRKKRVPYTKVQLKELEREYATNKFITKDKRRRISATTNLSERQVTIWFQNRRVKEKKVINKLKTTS

`C=CCN1C(=O)[C@]2(O[C@H](CCO)[C@@H]([Si](C)(C)c3ccc(OC)cc3)[C@@H]2C)c2cc(N3C(=O)c4cccc5cccc3c45)ccc21`: the results for the composite z-score (in experiment [1]; in the experiment on XIP peptide (Xip251-270)) were 0.966 (inactive) and 0.749, respectively. Moreover, the z-score in experiment [2] is -2.74; in experiment [3], -3.37 (inactive); in experiment [4], -2.42 (inactive); in experiment [5] it was -1.91 (inactive).

For the molecule `COc1cc(OC)c(C(O)C2C=CC3C(=O)NC(=O)C3N2Nc2ccc(Cl)cc2Cl)cc1Br` (stereo not drawn), the composite z-score in experiment [1] was 1.11 (inactive); in the experiment on XIP peptide (Xip251-270) it was 0.369. Besides, the z-score in experiment [2] is -0.0679; in experiment [3], -5.65 (inactive); in experiment [4], 0.66 (inactive); in experiment [5] it was 0.862 (inactive).

Regarding `CCOC(=O)C=Cc1cc([N+](=O)[O-])ccc1O`, the values for the composite z-score (in experiment [1]; in the experiment on XIP peptide (Xip251-270)) were -0.0238 (inactive) and -0.466, respectively. Besides, the z-score is -1.14 in experiment [2], 0.98 (inactive) in experiment [3], -0.818 (inactive) in experiment [4] and -1.46 (inactive) in experiment [5].

On to `COc1ccc(C(=O)O[C@H]2CC[C@]3(C)C4=C(CCC3C2(C)C)[C@]2(C)CC[C@H]([C@H](C)CCCC(C)C)[C@@]2(C)CC4)cc1` (stereo partly drawn), for which the composite z-score in experiment [1] is -0.674 (inactive); with XIP peptide (Xip251-270) it was 0.0738. In addition, the z-score was 0.148 in experiment [2], -1.08 (inactive) in experiment [3], -0.975 (inactive) in experiment [4] and -1.15 (inactive) in experiment [5].

`CN1C(=O)C2C=CC(C(O)c3ccc(I)cc3)N(N3CCCCC3)C2C1=O` (stereo not drawn): the figures for the composite z-score (in experiment [1]; with XIP peptide (Xip251-270)) were 0.405 (inactive) and 0.771, respectively. Also, the z-score in experiment [2] is -0.378; in experiment [3] it was -4.82 (inactive); in experiment [4], 0.151 (inactive); in experiment [5], -0.062 (inactive).

On to `COC(=O)[C@@]1(Cc2ccc(OC)cc2)[C@H]2c3cc(C(=O)N(C)C)n(CCN4CNCC4=O)c3C[C@H]2CN1C(=O)c1ccccc1`, for which the composite z-score was 0.384 (inactive) in experiment [1] and -0.144 in the experiment on XIP peptide (Xip251-270). Further, the z-score in experiment [2] is -1.23; in experiment [3] it was -4.73 (inactive); in experiment [4] it was -0.648 (inactive); in experiment [5], -0.397 (inactive).

Turning to `CN1C(=O)C2C=CC(C(O)C3CC=CCC3)N(NC(=O)OC(C)(C)C)C2C1=O` (stereo not drawn), the composite z-score in experiment [1] was 0.947 (inactive); with XIP peptide (Xip251-270) it was 0.539. For the same molecule, the z-score is 0.849 in experiment [2], -2.05 (inactive) in experiment [3], 0.867 (inactive) in experiment [4] and 0.509 (inactive) in experiment [5].

With `[N-]=[N+]=NCc1ccccc1C[C@]1(C(=O)NCC(O)CO)N=C(c2ccc(OCCCO)cc2)O[C@H]1c1ccccc1` (stereo partly drawn), the results for the composite z-score (in experiment [1]; in the experiment on XIP peptide (Xip251-270)) were 0.417 (inactive) and -0.148, respectively. The z-score in experiment [2] was -0.836; in experiment [3], -6.51 (inactive); in experiment [4], 0.112 (inactive); in experiment [5] it was 0.377 (inactive).

Turning to `CC(=O)NCCCC[C@@H]1NC(=O)[C@@H]2C[C@H](C(=O)NCCCCN(C)C)[C@H](c3cccc(OCCO)c3)N2C1=O`, the composite z-score was 0.172 (inactive) in experiment [1] and 0.237 in the experiment on XIP peptide (Xip251-270). The z-score in experiment [2] is -0.363; in experiment [3], -1.75 (inactive); in experiment [4], -0.281 (inactive); in experiment [5], -0.0329 (inactive).

For `COc1ccc(C(O)C2C=CC3C(=O)N(C)C(=O)C3N2N2CCCCC2)c2ccccc12` (stereo not drawn), the results for the composite z-score (in experiment [1]; in the experiment with XIP peptide (Xip251-270)) were 0.591 (inactive) and 0.637, respectively. Besides, the z-score in experiment [2] is -0.179; in experiment [3] it was -4.89 (inactive); in experiment [4], 0.294 (inactive); in experiment [5] it was 0.312 (inactive).

For the molecule `CC1(C)[C@@H]2CC(C(O)C3C=CC4C(=O)N(c5ccccc5)C(=O)C4N3Nc3ccccc3)=C[C@H]1C2` (stereo partly drawn), the composite z-score in experiment [1] was 0.386 (inactive); with XIP peptide (Xip251-270), 0.576. Moreover, the z-score in experiment [2] was -0.0796; in experiment [3], -3.65 (inactive); in experiment [4], -0.583 (inactive); in experiment [5] it was -0.715 (inactive).

As for `CCCCC=C[C@@H](NC(=O)Oc1cccc(C(F)(F)F)c1)c1ccccc1`, the results for the composite z-score (in experiment [1]; with XIP peptide (Xip251-270)) were -0.361 (inactive) and 0.168, respectively. The z-score in experiment [2] was -1.01; in experiment [3], -0.127 (inactive); in experiment [4] it was 0.38 (inactive); in experiment [5], -0.018 (inactive).

Regarding `CO[C@H]1O[C@H](CO)[C@@H](OC(=O)Nc2ccc(Br)cc2)[C@H](OC(=O)c2cc3ccccc3[nH]2)[C@H]1OC(=O)c1cc2ccccc2[nH]1`, the values for the composite z-score (in experiment [1]; in the experiment on XIP peptide (Xip251-270)) were 1.36 (inactive) and 0.716, respectively. In addition, the z-score was -1.64 in experiment [2], -2.09 (inactive) in experiment [3], -0.547 (inactive) in experiment [4] and -0.872 (inactive) in experiment [5].

On to `COCCOC(=O)N1C(=O)[C@@]2(c3cc(C#Cc4ccc(OC)cc4)ccc31)[C@H](C(N)=O)[C@H]1C(=O)O[C@H](c3ccccc3)[C@H](c3ccccc3)N1[C@@H]2c1ccccc1OCCO`, for which the composite z-score in experiment [1] is 1.85 (inactive); in the experiment on XIP peptide (Xip251-270), 0.888. Moreover, the z-score in experiment [2] is -2.04; in experiment [3], -1.77 (inactive); in experiment [4], -0.111 (inactive); in experiment [5] it was -0.559 (inactive).

Take `O=C(NCc1ccc(F)cc1)[C@H]1C[C@H]2C(=O)N[C@@H](Cc3ccccc3)C(=O)N2[C@H]1c1ccc(O)cc1`: the values for the composite z-score (in experiment [1]; in the experiment on XIP peptide (Xip251-270)) were 0.114 (inactive) and 0.832, respectively. Moreover, the z-score was -0.237 in experiment [2], -1.6 (inactive) in experiment [3], -0.762 (inactive) in experiment [4] and -0.352 (inactive) in experiment [5].

On to `O=C1C2C=CC(C(O)c3ccc(F)cc3)N(Nc3ccccc3F)C2C(=O)N1c1ccccc1` (stereo not drawn), for which the figures for the composite z-score (in experiment [1]; with XIP peptide (Xip251-270)) were 1.27 (inactive) and 0.252, respectively. For the same molecule, the z-score in experiment [2] was 0.712; in experiment [3] it was -3.25 (inactive); in experiment [4], 0.186 (inactive); in experiment [5], 0.154 (inactive).

Take `O=C(O)[C@@]1(CCS(=O)(=O)c2ccccc2)COC(c2ccc(OCCCO)cc2)=N1`: the values for the composite z-score (in experiment [1]; in the experiment with XIP peptide (Xip251-270)) were -0.0596 (inactive) and -0.271, respectively. In addition, the z-score is 0.917 in experiment [2], -2.82 (inactive) in experiment [3], -0.333 (inactive) in experiment [4] and -0.52 (inactive) in experiment [5].

For `CC(C)(C)OC(=O)CC[C@]12N=C(c3ccc(OCCCO)cc3)O[C@H]1c1ccccc1N(CCS(=O)(=O)c1ccccc1)C2=O`, the composite z-score in experiment [1] was 1.11 (inactive); in the experiment on XIP peptide (Xip251-270), 0.781. Moreover, the z-score in experiment [2] is -1.96; in experiment [3], -2.7 (inactive); in experiment [4], -0.266 (inactive); in experiment [5] it was -0.249 (inactive).

(Values after PubChem BioAssay.)
